# From ChEMBL document CHEMBL3988442, “University of Dundee, Small-Polar-MMV Screening Library” (2021)
# Screen size: about 69,000 compounds; about 10 (0.01%) showed an effect of 50% or more. The full list was thinned out, with strong results kept by preference.
# Molecular target: ClpP1P2 (Mycobacterium tuberculosis (strain ATCC 25618 / H37Rv)) (UniProt P9WPC5+P9WPC3)
# Test: in vitro assay to detect presence of AMC directly proportional to the activity of ClpP1P2. GHDDI collaboration.
# Assay type: functional
# Design: scale not given: direction of the effect not stated beside the values
# Conditions: 50 µM
row,SMILES,Percent Effect
1,NS(=O)(=O)N1CCc2ccc(NC(=O)CC(F)(F)F)cc21,-1.98%
2,O=C(O)[C@@]12CN(c3cnccn3)C[C@@H]1CN(C1CCOCC1)C2,-12.3%
3,NS(=O)(=O)N1CCc2ccc(NC(=O)Cc3ccccc3F)cc21,21.3%
4,CN(C)S(=O)(=O)N1C[C@@H](OCc2ccccn2)[C@H]2OCCC[C@H]21,14.2%
5,COCC(=O)N1C[C@H](N(C)Cc2cncnc2)[C@H]2OCCC[C@H]21,3.58%
6,COc1cccc(CN2CCCCCC2c2cccs2)c1O (centres undefined),-21.7%
7,COCCN1C[C@H]2CN(C(=O)NC(C)C)CCN2C1=O,-7.02%
8,O=C(N1CCOCC1)N1C[C@H]2CC[C@@H]1CN(C1Cc3ccccc3C1)C2,4.16%
9,CN1C[C@H]2CN(C(=O)c3ccc4c(c3)OCO4)CCN2C1=O,-1.11%
10,CN(C)C(=O)[C@H]1CC[C@@H]2[C@@H](CCN2Cc2ccccn2)O1,-3.56%
11,CN(Cc1ccco1)[C@@H]1CN(Cc2cccnc2)C[C@@H]2CCCO[C@@H]21,6.33%
12,O=C1[C@H]2CN(CC3CCOCC3)C[C@H]2CN1Cc1cccc(F)c1,7.64%
13,Cc1cccc2nc(C(=O)N3CCCC[C@]4(C)NC(=O)CCC[C@H]34)cn12,-8.66%
14,COc1cc2c(cc1-c1nc3c(cnn3C(C)C)[nH]1)OCO2,56.2%
15,CNC(=O)[C@H]1C[C@@H]2CN(C(=O)c3ccsc3)C[C@@H]2N1S(C)(=O)=O,-13.7%
16,CN(C)S(=O)(=O)N1CC[C@]2(O)CCN(Cc3cccc(C#N)c3)C[C@@H]2C1,-12.9%
17,Cn1ccnc1CN1CCO[C@H]2C(CNC(=O)c3ccco3)CC[C@@H]21 (some centres undefined),0.912%
18,Cc1noc(C)c1CN1C[C@H](OCC(=O)N(C)C)[C@H]2OCCC[C@H]21,-8.82%
19,CCN1CCO[C@@H]2CN(S(=O)(=O)c3cccs3)CC[C@@H]2C1,1.3%
20,CCN(Cc1ccccc1)Cc1nc2c(cnn2C)c(=O)[nH]1,-16.6%
21,COCC(=O)N1CCC[C@]2(C(=O)N(C)C)CN(c3ccccn3)C[C@@H]2C1,-0.178%
22,CCNC(=O)N1C[C@@H]2OCC(=O)N(CC3CCCCC3)[C@@H]2C1,5.8%
23,O=C1NC(c2ccccc2)=N[C@@]12CC[C@@H]1CN(Cc3ccco3)C[C@@H]12,-1.45%
24,CC(C)NC(=O)N1CCC2(CC1)CC[C@@]1(C(=O)N(C)C)CN(C)C[C@@H]21,-5.9%
25,Cn1cccc1C(=O)N1CC[C@H]2[C@H](CO[C@H]2CNS(C)(=O)=O)C1,5.31%

row,SMILES,Percent Effect
1,Cn1cc(CN2CC[C@@H]3O[C@H](C(=O)N4CCOCC4)C[C@@H]32)cn1,-11.6%
2,Cc1noc([C@@]23CCO[C@@H]2CCN(C(=O)c2c(C)noc2C)C3)n1,-20.2%
3,CN1CCN(C(=O)C[C@@H]2COC[C@H]3CN(c4ccncn4)C[C@@H]23)CC1,-11.8%
4,Cc1cc(C)n(CCCC(=O)N2CC[C@H]3NCCC[C@]3(CO)C2)n1,-5.5%
5,Cc1cccc(CN2C(=O)CC[C@H]3[C@@H]2CCN3CC(=O)N(C)C)n1,2.64%
6,CO[C@H]1CN(Cc2ccc(C)o2)[C@@H]2CCCO[C@H]12,-4%
7,COCCNC(=O)[C@H]1C[C@@H]2CCN(c3ncccn3)C[C@H]2O1,-14.4%
8,CCCN1CCN(C(=O)c2cnc(C)nc2)[C@H]2CS(=O)(=O)C[C@H]21,5.85%
9,Cc1ccnn1CCC(=O)N1CCCC[C@]2(C)NC(=O)CCC[C@H]12,2.82%
10,O=C([C@H]1C[C@H]2OCC[C@H]2N(CC2CCOCC2)C1)N1CCCCO1,-11.4%
11,O=S(=O)(NC[C@]12COC[C@H]1CN(c1ncc(F)cn1)C2)C1CC1,-0.384%
12,Cc1ccnn1CCC(=O)N1C[C@H]2CC[C@@H]1CN(CC(=O)N(C)C)C2,10.3%
13,Cc1nc(COC[C@@]23CCC[C@@H]2CN(Cc2cnn(C)c2)C3)cs1,2.95%
14,COc1cc(CN2CCCCCC2c2cccs2)cc(OC)c1O (centres undefined),52.1%
15,Cc1ccc(C(=O)N2CC[C@@H]3[C@H]2CCC(=O)N3CCN(C)C)cn1,15.8%
16,Cc1cccnc1[C@]1(O)CC[C@H]2CN(Cc3cccc(Cl)c3Cl)C[C@H]21,0.575%
17,Cc1nnc(N2C[C@@H](Oc3ccccn3)[C@H]3OCCC[C@H]32)s1,9.54%
18,COCCN1CCN(C(=O)c2ccccc2C(C)=O)[C@H]2CS(=O)(=O)C[C@H]21,-4.44%
19,O=C(Nc1ccccc1-c1ccccc1)N1C[C@@H]2CNC[C@]2(C(=O)O)C1,4.15%
20,COCC(=O)N1CC[C@H]2OCC[C@@]2(c2nc(C)no2)C1,-7.69%
21,Cc1ncccc1NC(=O)[C@H]1C[C@@H]2CCN(Cc3ccsc3)C[C@H]2O1,-3.15%
22,CN1C[C@H]2C[C@H](C(=O)Nc3cccnc3)[C@@H](C1)O2,-5.71%
23,O=C(NCC1CCOCC1)[C@H]1C[C@@H]2CCN(c3nncs3)C[C@@H]2O1,-12.4%
24,COc1ncccc1CN1C[C@@H]2COC[C@]2(COCC2CC2)C1,-9.86%
25,CC(=O)N1CCC(c2cncc(N3CCCCCC3)n2)CC1,-8.81%

row,SMILES,Percent Effect
1,CC1=N[C@@]2(CC[C@@H]3CN(Cc4cccc(Cl)c4)C[C@@H]32)C(=O)N1CC1CC1,3.49%
2,CCS(=O)(=O)N1C[C@H]2CN(CC3CC3)C(=O)[C@H]2C1,7.7%
3,COCCN1C[C@@H]2CN(Cc3cccc(F)c3)CCC[C@]2(C(=O)O)C1,-13.3%
4,Cn1ccnc1C(=O)NC[C@H]1OC[C@@H]2CCN(S(C)(=O)=O)C[C@@H]21,12.7%
5,CC(C)=CCN1C[C@H]2CC[C@@H]1CN(CCC(=O)NCc1ccco1)C2,-17.3%
6,Cc1cc(CN2C[C@@H]3CCCO[C@@H]3[C@H](Nc3ccccn3)C2)no1,-4.49%
7,CCC(=O)N1C[C@@H]2CCN(c3cnccn3)C[C@@H]2C1,27.9%
8,O=C(NC[C@H]1C[C@@H]2CCN1C[C@@H]2CN1CCCCC1)c1ccco1,-12.3%
9,Cc1nccc([C@@H]2C[C@@H]3CCN(Cc4c(C)noc4C)C[C@H]3O2)n1,9.38%
10,CC(C)CN1C[C@H]2N(c3ncccn3)CCC[C@@]2(C(=O)NCC2CC2)C1,-20.2%
11,Cc1cccc(CN2C[C@@H]3CN(C(=O)c4ccsc4)C[C@@H]3C2=O)c1,5.73%
12,CNC(=O)[C@@]12CCO[C@@H]1CCN(Cc1ccc3c(c1)OCO3)C2,14.7%
13,CCN1C[C@H]2CCN(Cc3ccncc3)C(=O)[C@@H]2C1,-1.34%
14,CCSCCNC(=O)c1ccc(S(=O)(=O)N2C[C@@H]3C[C@H]2CN3)cc1,9.91%
15,O=C(Nc1cnccn1)[C@@H]1CCO[C@@H]2CCN(Cc3ccsc3)C[C@@H]21,-0.52%
16,Cc1cc2cc(C(=O)N3CCN(CCO)[C@@H]4CS(=O)(=O)C[C@@H]43)ccc2o1,-4.08%
17,O=C([C@H]1COC[C@H]2CN(Cc3ccco3)C[C@H]21)N1CCCO1,3.57%
18,CCCS(=O)(=O)N1C[C@@H]2CN(Cc3ccoc3)CCO[C@@H]2C1,2.92%
19,CC(=O)N1CCC(c2cncc(N3CCC(O)C3)n2)CC1 (centres undefined),-28.1%
20,C[C@H]1C[C@H]2CN(C(=O)CCOc3ccccc3)CC[C@H]2O1,5.83%
21,c1cc(CN2CCO[C@@H]3CNC[C@@H]32)co1,-6.86%
22,CCC1=N[C@@]2(CC[C@@H]3CN(S(=O)(=O)CC)C[C@@H]32)C(=O)N1CC,-9.65%
23,Cc1cnc(N2C[C@H]3CCN(CC4CC4)C[C@H]3C2)nc1,-8.8%
24,Cc1nn(C)c(C)c1S(=O)(=O)N1C[C@@H]2C[C@@H](C)O[C@@H]2C1,-4.66%
25,Cc1noc([C@H]2COC[C@H]3CN(C(=O)Cc4cccs4)C[C@H]32)n1,-9.33%

row,SMILES,Percent Effect
1,Cc1nc(-c2ccc(CC(=O)N3CCN(C(=O)C(C)C)CC3)cc2)cs1,88.4%
2,O[C@@H]1C[C@@](CNCC2CCCC2)(COc2cccnc2)C[C@@H]1O,-0.271%
3,Cc1cccc(COC[C@@]23CCC[C@@H]2CN(S(=O)(=O)N(C)C)C3)n1,-4.08%
4,COc1cc2c(cc1-c1nc3c(cnn3C(C)C3CC3)[nH]1)OCO2 (centres undefined),21.1%
5,CC(C)OC(=O)N1C[C@H]2CC[C@@H]1CN(C(=O)c1ccccc1)C2,-3.47%
6,COCCN1C[C@H]2CC[C@@H]1CN(C(=O)c1ccc(Cl)cc1)C2,2.81%
7,NS(=O)(=O)N1CCc2ccc(NC(=O)Cc3ccc(F)cc3)cc21,70.3%
8,COCCN1CC[C@H]2CN(Cc3ccc(C)s3)C[C@@H]2C1=O,-2.27%
9,COc1ncccc1C(=O)N1CC[C@H]2C[C@@H](c3ccncn3)O[C@@H]2C1,-7.36%
10,CNCCN1C(=O)CC[C@H]2CN(c3cnc4ccccc4n3)CC[C@H]21,-92.8%
11,Cc1ccc([C@]2(O)CC[C@H]3CN(Cc4ccncc4)C[C@H]32)nc1,23.9%
12,Fc1cccnc1O[C@H]1CN(Cc2ccoc2)[C@@H]2CCCO[C@H]12,5.17%
13,CCN1CC[C@@]2(C(=O)N(C)C)CCN(S(=O)(=O)c3ccccc3)CC[C@@H]12,-6.35%
14,CN1C[C@@H](F)[C@@H](OCc2nc3ccc(C#N)cc3[nH]2)C1,-10.4%
15,C[C@@H]1C(=O)NC[C@H]2CN(CCc3ccccc3)C[C@H]21,11.1%
16,Cc1noc([C@@]23CCO[C@@H]2CCN(C(=O)CN(C)C)C3)n1,-12.4%
17,CCOCC1C[C@@H]2OCCN(C(=O)c3ccc[nH]3)[C@H]2C1 (some centres undefined),-16.1%
18,O=C1CC[C@]2(CC[C@@H](NCc3cccnc3)CC2)N1Cc1ccccc1,9.66%
19,CN(C)CCN1CCO[C@H]2CN(Cc3cnn(C)c3)C[C@H]21,-9.41%
20,Cc1nc(CN2C(=O)CC[C@@H]3[C@H]2CCN3C(=O)c2ccccn2)cs1,2.69%
21,Cc1ccc2[nH]c(CO[C@H]3CN(C(=O)C4CC4)C[C@H]3F)nc2c1,-1.53%
22,O=C(NC1CCC1)[C@@H]1C[C@@H]2CCN(Cc3cccs3)C[C@@H]2O1,-6.23%
23,CC(=O)N1CCC(N2CCN3C(=O)N(c4ccccc4)C[C@H]3C2)CC1,-1.27%
24,CCN(Cc1nc2c(cnn2C)c(=O)[nH]1)Cc1ccco1,7.15%
